COUP-TFII inh = NR2F2 (human) inhibition, primary screen; HEK293T NGFI-A luciferase reporter, luminescence; inhibition, % at 8.6 µM; actives 0.7% (n = 370,000); AID 686940;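 active = inhibition above a per-plate cutoff, mean inhibition of test wells between control levels plus 3 SD, cut at about 38% in these data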;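 note: cells cotransfected with COUP-TFII expression vector driving the NGFI-A reporter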
NR5A2 inv ag = inverse agonists of human LRH-1 (NR5A2). O00482. HEK293T StAR-luciferase reporter, LRH-1 transfected, 24 h. inhibition, % at 3.6 µM. actives 0.13% (n = 360,000);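 active = inhibition above the mean inhibition of all tested compounds plus 3 SD, cut at about 73% in these data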
Target sequence (O00482 whole entry, looked up): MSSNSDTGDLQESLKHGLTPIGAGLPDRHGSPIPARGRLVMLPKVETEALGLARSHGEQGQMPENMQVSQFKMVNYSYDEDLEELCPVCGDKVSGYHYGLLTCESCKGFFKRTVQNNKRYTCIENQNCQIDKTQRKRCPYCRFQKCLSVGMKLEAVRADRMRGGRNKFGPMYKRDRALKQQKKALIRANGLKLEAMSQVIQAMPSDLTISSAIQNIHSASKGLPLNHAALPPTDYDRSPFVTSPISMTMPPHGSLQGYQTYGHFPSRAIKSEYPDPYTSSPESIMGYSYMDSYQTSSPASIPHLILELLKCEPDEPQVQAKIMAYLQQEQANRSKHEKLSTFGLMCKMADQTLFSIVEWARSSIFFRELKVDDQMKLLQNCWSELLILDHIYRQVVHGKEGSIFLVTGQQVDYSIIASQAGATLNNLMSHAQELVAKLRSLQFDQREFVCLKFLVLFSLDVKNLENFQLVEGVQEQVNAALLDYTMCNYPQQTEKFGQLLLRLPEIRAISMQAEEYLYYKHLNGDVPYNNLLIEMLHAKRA
SRC2 inh = inhibits human steroid receptor coactivator 2 | Q15596 | HEK293 GAL4-SRC2 luciferase reporter, luminescence | inhibition, % at 9 µM | actives 0.17% (n = 370,000) | AID 651957;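 active = inhibition above the mean inhibition of all tested compounds plus 3 SD, set per campaign, cut at about 52% in these data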
SRC1 inh = inhibitors of human steroid receptor coactivator 1 (SRC1); Q15788; HEK293 GAL4-SRC1 luciferase reporter, luminescence; inhibition, % at 3.6 µM; actives 0.12% (n = 360,000); AID 588354;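 active = inhibition above the campaign mean plus 3 SD, with each screening campaign given its own cutoff, cut at about 60% in these data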
SRC3 inh = inhibitors of human steroid receptor coactivator 3 (SRC3); Q9Y6Q9; HEK293 GAL4-SRC3 luciferase reporter, luminescence; inhibition, % at 3.6 µM; actives 0.17% (n = 360,000); AID 588352;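 active = inhibition above a per-campaign cutoff, the mean of all compounds plus 3 SD, cut at about 60% in these data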;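 note: higher means less SRC3-driven luciferase light from the GAL4 reporter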
Each line names hits and unclear results; the compound was inactive in the other large screens. Rows were chosen to be rich in hits. Some 0.84% of all compounds tested hit in one or more screens of this group.

Cn1nccc1C(=O)N/N=C/c1c(O)ccc2ccccc12	NR5A2 inv ag 90, SRC1 inh 68, SRC3 inh 73
Cc1oc2c(c1C(=O)c1ccccc1)C(=O)C(=O)c1ccccc1-2	SRC2 inh 63
CCN(CC)c1ccc2cc(NC(=O)CCC(=O)O)c(=O)oc2c1	COUP-TFII inh 83, SRC2 inh 85
O=C(C1=C(c2ccccc2)C(=O)c2ccccc2C1=O)c1ccccc1	SRC2 inh 57, SRC3 inh 82
O=C(COc1ccc(Br)cc1)Nc1ccncc1	none
CCNC(=O)N1CCN(c2ccc(N3CCN(Cc4ccccc4)[C@H](C)C3)c(C)c2)[C@@H](C)C1	none (no result: NR5A2 inv ag, SRC1 inh, SRC3 inh)
O=C(N/N=C\c1c(O)ccc2ccccc12)c1cncc(Br)c1	SRC3 inh 69
CC(C)n1cc(/C=C/c2cc[n+](C)cc2)c2ccccc21	none
Cn1c(/C=C/c2ccc(Cl)cc2Cl)c([N+](=O)[O-])c(=O)n(C)c1=O	SRC3 inh 75
COCCN(Cc1ccc(C)cc1)C(=O)[C@@H](Cc1ccccc1)NC(=O)[C@H]1O[C@@H](n2ccc(=O)[nH]c2=O)[C@H](O)[C@@H]1O	none (no result: NR5A2 inv ag, SRC1 inh, SRC3 inh)
COC(=O)C1=C(C)N(Cc2cccc(C(F)(F)F)c2)C(=NCc2cc(OC)c(OC)c(OC)c2)NC1c1ccc(Cl)cc1 (centres undefined)	none (no result: NR5A2 inv ag, SRC1 inh, SRC3 inh)
Nc1ccn([C@@H]2O[C@H](C(=O)NCC(=O)N3CCOCC3)[C@@H](O)[C@H]2O)c(=O)n1	none (no result: NR5A2 inv ag, SRC1 inh, SRC3 inh)
Nc1nc(=S)c2ncn([C@@H]3O[C@H](CO)[C@@H](O)[C@H]3O)c2[nH]1	NR5A2 inv ag 81
COC(=O)[C@]12C[C@H](CC(=O)NCCCCc3ccccc3)C(=O)N(Cc3ccco3)C1=C[C@H](COCc1ccccc1)O[C@@H]2C	none (no result: NR5A2 inv ag, SRC1 inh, SRC3 inh)
COc1ccc(C(=O)CC(=O)c2ccc(C(C)(C)C)cc2)cc1	none
COc1cccc(NC(=O)N2CC[C@@H]3[C@H]2c2cc(-c4cccc(C#N)c4)ccc2N(C)[C@@H]3CO)c1	none (no result: NR5A2 inv ag, SRC1 inh, SRC3 inh)
Cc1cc(O)cc(=O)n1-c1cc(C(F)(F)F)cc(C(F)(F)F)c1	none (no result: NR5A2 inv ag, SRC1 inh, SRC3 inh)
O=C(Nc1ccc(NC(=O)c2ccco2)cc1)c1ccc2c(c1)OCCO2	SRC2 inh 61
O=c1[nH]c(=O)n([C@H]2C[C@H](O)[C@@H](CO)O2)cc1F	SRC1 inh 66, SRC3 inh 67
C=CCn1cc(/C=C/c2cc[n+](C)cc2)c2ccccc21	COUP-TFII inh 49
Nc1[nH]c(C(=O)c2ccccc2)c(-c2ccc3c(c2)OCO3)c1C(=O)NCCc1c[nH]c2ccccc12	none (no result: NR5A2 inv ag, SRC1 inh, SRC3 inh)
O=C(O)C1CC=CCC1C(=O)Nc1ccc2c(c1)OCCO2 (centres undefined)	SRC2 inh 56
Cc1nc2ccccc2c2oc(C(=O)N3CCC(N4CCCCC4)CC3)cc12	none (no result: COUP-TFII inh, SRC2 inh)
Cc1ccc(NC(=O)CNc2cccc(S(=O)(=O)N3CCOCC3)c2)cc1F	none
Cc1ccccc1N=Nc1ccc(O)c2ncccc12	none
Nc1ncn([C@@H]2O[C@H](CO)[C@@H](O)[C@H]2O)c(=O)n1	NR5A2 inv ag 75, SRC1 inh 65, SRC3 inh 79
Cc1ccc(C(=O)N/N=C/c2c(O)ccc3ccccc23)cn1	NR5A2 inv ag 87, SRC1 inh 68, SRC3 inh 74
CCN(CCc1ccccc1)c1ccc2c(c1)C1CC2CCN1C(=O)OCc1ccccc1 (centres undefined)	none
N=c1c2c(-c3ccccc3)c(-c3ccccc3)n(Cc3ccco3)c2ncn1CCCn1ccnc1	SRC3 inh 68
Cn1cc(C(=O)N/N=C/c2c(O)ccc3ccccc23)ccc1=O	SRC3 inh 62
CCCCCCCCN1C(=O)[C@@H](CC(=O)NCCCOCCCC)C[C@@]2(C(=O)OC)C1=C[C@H](C1CCCC1)O[C@@H]2C	none (no result: NR5A2 inv ag, SRC1 inh, SRC3 inh)
C#CC1c2ccccc2CCN1CC=C (centres undefined)	none (no result: NR5A2 inv ag, SRC1 inh, SRC3 inh)
O=C(CSc1nnnn1C1CCCCC1)Nc1ccccc1F	none
CCOc1ccc(-n2c(COc3ccc(C)cc3)nnc2SCC(=O)c2ccc3ccccc3c2)cc1	none (no result: NR5A2 inv ag, SRC1 inh, SRC3 inh)
O=C(N/N=C/c1c(O)ccc2ccccc12)c1cccnc1	NR5A2 inv ag 92, SRC3 inh 77
N=c1c2c(-c3ccccc3)c(-c3ccccc3)n(Cc3ccccc3)c2ncn1CCO	SRC3 inh 69
COc1ccc(CNC(=O)c2cc3c(C)nc4ccccc4c3o2)c(OC)c1	none (no result: COUP-TFII inh, SRC2 inh)
CN(C)c1ccc(/C=C/c2ccc3ccccc3n2)cc1	SRC1 inh 62, SRC3 inh 64 (no result: COUP-TFII inh, SRC2 inh)
COc1ccc(C(=O)C(CCC(CNC(C)(C)C)C(=O)c2ccc(OC)cc2)CNC(C)(C)C)cc1 (centres undefined)	SRC2 inh 54
O=C(NN=Cc1c(O)ccc2ccccc12)c1ccncc1	NR5A2 inv ag 91, SRC3 inh 75

High-throughput results deposited in PubChem BioAssay by The Scripps Research Institute Molecular Screening Center.
